Results as given in PubChem BioAssay AID588726 (The Scripps Research Institute Molecular Screening Center, 2011).
The whole screen tested about 360,000 compounds, of which about 8,200 (2.3%) were called active. The sample holds actives, similar compounds and a random draw of the others, so the mix is not that of the screen. Values without a mark were called inactive. No stated cut-off is given here; in the data, active means inhibition above about 27%; inactive means the rest.

These compounds were tested against Fructose-bisphosphate aldolase (Mycobacterium tuberculosis (strain ATCC 25618 / H37Rv)) (UniProt P9WQA3) (assay: M. tuberculosis aldolase activity blockers – biochemical, fluorescence, strain H37Rv, primary screen (AID 588726;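 further: 0% = vehicle and 100% = reference inhibitor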)). Settings: purified M. tuberculosis FBA, fluorescence read-out, at 1 µM, active compounds read high.
Sequence of Fructose-bisphosphate aldolase (Mycobacterium tuberculosis (strain ATCC 25618 / H37Rv)) (P9WQA3 whole entry, looked up): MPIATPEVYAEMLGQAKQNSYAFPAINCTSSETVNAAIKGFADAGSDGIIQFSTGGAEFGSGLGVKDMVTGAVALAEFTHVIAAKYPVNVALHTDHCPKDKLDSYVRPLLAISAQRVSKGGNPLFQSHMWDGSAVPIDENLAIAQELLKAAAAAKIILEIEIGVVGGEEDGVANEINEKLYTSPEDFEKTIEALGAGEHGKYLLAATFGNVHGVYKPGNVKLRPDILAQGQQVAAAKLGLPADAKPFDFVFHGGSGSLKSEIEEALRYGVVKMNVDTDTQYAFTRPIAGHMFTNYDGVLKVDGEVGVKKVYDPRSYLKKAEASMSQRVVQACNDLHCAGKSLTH

In order of rising inhibition:
1. Cc1ccc(NN=C2C(=O)OC(C)(C)OC2=O)c(C)c1  -7.26%
2. Cc1onc(-c2ccc(Cl)cc2)c1-c1ccnn1S(=O)(=O)c1ccc(Cl)cc1  -3.96%
3. CCC(Cc1ccccc1)NC(=O)C1CCCCC1 (stereo not given)  -3.87%
4. CN1CCN(c2ccc([N+](=O)[O-])c(Sc3nc4ccccc4[nH]3)c2)CC1  -3.38%
5. O=C(Nc1ccccc1Cl)/C(Cl)=C(\Cl)S(=O)c1ccccc1 (stereo not given)  -3.21%
6. COc1ccc(OC)c(NC(=O)Cn2c(=O)oc3ccccc32)c1  -2.86%
7. O=C1C2C3C=CC(C3)C2C(=O)N1c1ccc(S(=O)(=O)Nc2nccs2)cc1 (stereo not given)  -2.35%
8. CN(CC(=O)Nc1ccc(F)cc1)CC(=O)N1CCCCC1  -1.7%
9. Cc1cc(C(C)(C)C)cc(S(=O)(=O)Nc2ccc(C(=O)O)cc2)c1C  -1.68%
10. CCc1cccc2c(C=C(C#N)C#N)cn(CC(=O)N3CCCCC3)c12  -1.66%
11. COc1ccc(N2CCN(C(=S)Nc3ccc(S(N)(=O)=O)cc3)CC2)cc1  -1.46%
12. Cc1cc(Br)ccc1SCC(=O)OCC(=O)NCc1ccc2c(c1)OCO2  -1.37%
13. COc1ccc(CC(N)c2csc(NC(=O)Nc3ccc(C(C)C)cc3)n2)cc1 (stereo not given)  -1.36%
14. CCOc1ccc(Nc2nc(Cc3nnc(SCC(=O)c4ccc(C)cc4)o3)cs2)cc1  -1.31%
15. CCN(CC)C(=O)C1=C(C)N(Cc2ccc(F)cc2)C(=O)C(CC(=O)NC2CCCC2)C1 (stereo not given)  -1.29%
16. Cc1ccc(S(=O)(=O)N2CCN(C(=O)COC(=O)c3c(C)cc(C)cc3C)CC2)c(C)c1  -1.2%
17. CCCc1cc(=O)[nH]c(SCC(=O)N2CCN(S(=O)(=O)c3ccc(C)cc3C)CC2)n1  -1.1%
18. COC(=O)c1c(NC(=O)CN2C(=O)NC(CCc3ccccc3)C2=O)sc2c1CCCCC2 (stereo not given)  -0.99%
19. Cn1nccc1NS(=O)(=O)c1ccc(F)cc1  -0.97%
20. COc1ccc(C2CC(c3cccs3)=NN2C(=O)COC(=O)c2cc3ccccc3cc2O)cc1OC (stereo not given)  -0.95%
21. COc1ccc(C2CC(c3ccccc3)=NN2C(=O)c2ccc(Cl)c([N+](=O)[O-])c2)cc1 (stereo not given)  -0.72%
22. C=Cc1ccc(C(=O)N2CCCC(CCC(=O)N3CCN(c4ccccn4)CC3)C2)cc1 (stereo not given)  -0.65%
23. O=C(c1c(F)cccc1F)N1CCN(c2ncc(Br)cn2)CC1  -0.3%
24. O=C(NC1CCCC1)C(c1ccco1)N(C(=O)c1ccco1)c1ccc(F)cc1 (stereo not given)  -0.27%
25. FC(F)Oc1ccccc1NC(=S)Nc1cccc(Cl)c1Cl  -0.26%
26. COC(=O)c1cn(C(=O)c2ccc(Cl)cc2)c2ccccc12  -0.26%
27. Cc1ccc(S(=O)(=O)N2CC(=O)Nc3ccccc32)cc1C  -0.25%
28. O=C(N/N=C/c1cccc2cccnc12)[C@H]1C[C@@H]1c1ccccc1  -0.16%
29. Cc1ccc(C(=O)OCC(=O)NC(=O)Cc2ccccc2)c(O)c1  -0.03%
30. Cc1cc(C)c2c(Cn3ccnc3)cc(=O)oc2c1  0%
31. O=C(COC(=O)c1ccc2ncsc2c1)Nc1ccc(Cl)cc1  0.06%
32. Cc1cc(=O)oc(C)c1C(=O)NC1CC(C)(C)NC(C)(C)C1  0.07%
33. Oc1c(Cl)cc(Cl)c(Cl)c1Cc1c(O)c(Cl)cc(Cl)c1Cl  0.15%
34. CCCSc1ncccc1C(=O)O  0.16%
35. CC(C)NS(=O)(=O)c1ccc(CCC(=O)N2CCOCC2)cc1  0.26%
36. COCCCNS(=O)(=O)c1cccc(S(=O)(=O)c2cccc(S(=O)(=O)NCCCOC)c2)c1  0.27%
37. CCCCn1c(N)c(N(CC(C)C)C(=O)c2cnc(C)cn2)c(=O)[nH]c1=O  0.47%
38. O=C(CCNC(=O)c1ccccc1)NN=Cc1ccc(Br)o1  0.48%
39. Cc1ccc(S(=O)(=O)N(C)CC(=O)OCC(=O)N2CC(=O)Nc3ccccc32)cc1  0.54%
40. COc1ccc2c(c1)CCc1c(C(=O)N3CCCC3)noc1-2  0.6%
41. CCOC(=O)c1sc2nc(C)nc(Nc3ccc(OC)c(OC)c3)c2c1C  0.66%
42. O=C(OCc1cn([C@@H]2C[C@H](c3ccc(Cl)cc3)N(Cc3cccs3)C[C@H]2O)nn1)c1ccccc1  0.72%
43. CC(Oc1cccc(Cl)c1)C(=O)NC1CC(C)(C)NC(C)(C)C1 (stereo not given)  0.76%
44. COc1ccc(CCNC(=O)CSc2nc(C)nc3c2oc2ccccc23)cc1OC  0.84%
45. Cc1cc(C)c(NC(=S)N2CCCC2C(=O)O)c(C)c1 (stereo not given)  0.88%
46. CCc1nc2c(OCCc3cccc(OC)c3)cccn2c1N(C)C(=O)c1ccc(C)cc1  1.14%
47. Cn1c(-c2ccc(C(=O)c3ccccc3)s2)nc2ccccc21  1.32%
48. COc1ccc(N2C(=O)C3CCCN3C2c2cccs2)cc1 (stereo not given)  1.46%
49. COc1cc(C(=O)NCc2nnc(SCC(=O)Nc3nc4ccc(C)cc4s3)o2)cc(OC)c1OC  1.7%
50. COc1cccc(N2CCN(c3ccc4nnc(CCC(=O)N5CCN(C)CC5)n4n3)CC2)c1  1.71%
51. N/C(=N\OC(=O)CCn1cccc(C(F)(F)F)c1=O)c1ccc(OC(F)(F)F)cc1  1.82%
52. O=C(CNS(=O)(=O)c1ccc2ccccc2c1)Nc1ccc(F)c(F)c1F  1.83%
53. COc1ccc(NC(=O)CSc2ncnc3[nH]ncc23)cc1  1.84%
54. CN1C(=O)C2(OCCCO2)c2cc(Cl)ccc21  1.91%
55. COc1ccc(C2CC(c3cccs3)Nc3nnnn32)cc1 (stereo not given)  2.13%
56. CCCC1NC(=S)NC(C)=C1C(C)=O (stereo not given)  2.16%
57. N#Cc1ccc(C(c2ccc(C#N)cc2)n2cncn2)cc1  2.3%
58. Cc1ccc(S(=O)(=O)N2CCC(C)CC2)cc1C(=O)NCc1ccccn1  2.4%
59. COc1ccc(Br)c2c1C(=O)CC2  2.69%
60. O=C(COc1ccc(Cl)cc1)Nc1ccc2oc(=O)ccc2c1  2.76%
61. NS(=O)(=O)c1cc2c(cc1Cl)NC(C(Cl)Cl)NS2(=O)=O (stereo not given)  2.88%
62. CC(C)C(NS(=O)(=O)c1cccs1)C(=O)Nc1nc(C(C)(C)C)cs1 (stereo not given)  2.98%
63. OCCNc1nc2ccccc2n1-c1ncnc2sc3c(c12)CCC3  3.23%
64. COc1ccc(/C=N/n2c(C)cc(C)cc2=O)cc1  3.54%
65. CC(=O)c1cccc(-n2nnnc2SCC(=O)NNC(=O)C2CCCCC2)c1  3.69%
66. C=CCSc1nc(N)cc(=O)[nH]1  3.86%
67. C[N+]1(CCNC(=O)/C=N/O)CCCCC1  4.51%
68. O=C(CCc1n[nH]c(=O)[nH]c1=O)N/N=C/c1ccc(Br)o1  4.62%
69. CCc1cc(=O)oc2cc(OCC(=O)N3CCCc4ccccc43)ccc12  5.17%
70. CCCCOC(=O)Nc1sc2nc(C)cc(C)c2c1-n1cccc1  5.62%
71. CCn1c(=O)cc(SCC(=O)NCCC2=CCCCC2)c2ccccc21  6.21%
72. CC(=O)N(C)c1ccc(NC(=O)Nc2cccc3ccccc23)cc1  6.26%
73. COc1ccc(C2CC(c3cccs3)=Nc3ccccc3S2)cc1OC (stereo not given)  6.74%
74. COc1cccc(NC(=O)COc2cc(C)cc3oc(=O)cc(C)c23)c1  7.86%
75. CC(=O)Oc1c(C(=O)c2nnc(C)o2)c(=O)n(Cc2ccccc2)c2ccccc12  8.77%
76. O=C(Nc1cccc2ccccc12)NC1CC1  9.02%
77. O=C(Cc1ccccc1Cl)N1CCN(c2ccccn2)CC1  10.2%
78. Cc1ccc(C2=NN(C)c3nc4ccccc4n3C2)cc1  13.4%
79. N#Cc1cnn2cc(CCN3CCOCC3)c(-c3ccc(F)cc3)nc12  15.8%

`COc1ccc(C2CC(c3cccs3)=NN2c2ccccc2)cc1` (stereo not given) was tested, and the inhibition was 74% (active).
`COc1ccc(C2=NN(c3ccccc3)C(c3cccs3)C2)cc1` (stereo not given) was tested, and the inhibition was 113% (active).
`O=C(O)c1cccnc1Sc1ncnc2sc3c(c12)CCC3` was tested, and the inhibition was 53.6% (active).
`Cc1ccc(S(=O)(=O)N2CCN(C(=O)CSc3cc(C)ccc3C)CC2)c(C)c1` was tested, and the inhibition was 29.2% (active).
In the case of `Cc1ccc(C)c(S(=O)(=O)N2CC(=O)Nc3ccccc32)c1`, the inhibition is reported as 31.2% (active).
With `O=C(CCC(=O)N/N=C/c1ccc(Br)o1)N/N=C/c1ccc(Br)o1` the inhibition was 31.8% (active).
With `COc1ccc2c(c1)CCc1cn3ncc(C#N)c3nc1-2` the inhibition was 522% [above what the read-out allows, likely interference] (active).
For `CCN(C(=O)Nc1cccc2ccccc12)c1ccccc1`, the inhibition was 75.4% (active).
For `CC(C)OCCCNc1ncnc2c1[nH]c1ccc(F)cc12`, the inhibition was 31.8% (active).
`CC(C)Cn1cc(-c2cncc3nccn23)cn1` was tested, and the inhibition was 142% (active).
For `CCc1cc(=O)oc2cc(C)cc(OCC(=O)N3CCC[C@@H]3C(=O)O)c12`, the inhibition was 106% (active).
With `Cc1cc(OC(C)C(=O)NC2CC(C)(C)NC(C)(C)C2)c2c(C)cc(=O)oc2c1` (stereo not given) the inhibition was 154% (active).
In the case of `CCc1cc(=O)oc2cc(C)cc(OC(C)C(=O)O)c12` (stereo not given), the inhibition is reported as 176% (active).
`O=C(c1c(F)cccc1Cl)N1CCN(c2ccccn2)CC1` was tested, and the inhibition was 116% (active).
For `COC(=O)c1noc(C)c1-c1ccnn1C(=O)c1ccc(Cl)cc1`, the inhibition was 29.4% (active).
With `Cn1cccc1-c1nc2ccccc2n1C` the inhibition was 28.6% (active).
